Compound activity (PubChem)
Most compounds without a hit are left out; they make up all but 4.3% or so of the library.
BoNT A protease: BoNT/A light chain protease inhibitors, primary screen, biochemical, flow cytometry, MLPCN library. 0.17% of 360,000 active. Botulinum neurotoxin type A light chain protease (Clostridium botulinum A str. ATCC 3502). inhibition, % at 10 µM. multiplex microsphere protease substrate cleavage; further: plate controls were buffer without enzyme for full effect and enzyme alone for no effect
Anthrax LF inh2: Bacillus anthracis LF protease inhibitors, primary screen, biochemical, multiplex microsphere, MLPCN library; inhibition, % at 10 µM; AID 588501, 2011; multiplex microsphere protease cleavage assay; Lethal factor (Bacillus anthracis), P15917; 0.12% of 360,000 active; further: plate controls were buffer without enzyme for full effect and enzyme alone for no effect
Target sequence (P15917 whole entry, looked up): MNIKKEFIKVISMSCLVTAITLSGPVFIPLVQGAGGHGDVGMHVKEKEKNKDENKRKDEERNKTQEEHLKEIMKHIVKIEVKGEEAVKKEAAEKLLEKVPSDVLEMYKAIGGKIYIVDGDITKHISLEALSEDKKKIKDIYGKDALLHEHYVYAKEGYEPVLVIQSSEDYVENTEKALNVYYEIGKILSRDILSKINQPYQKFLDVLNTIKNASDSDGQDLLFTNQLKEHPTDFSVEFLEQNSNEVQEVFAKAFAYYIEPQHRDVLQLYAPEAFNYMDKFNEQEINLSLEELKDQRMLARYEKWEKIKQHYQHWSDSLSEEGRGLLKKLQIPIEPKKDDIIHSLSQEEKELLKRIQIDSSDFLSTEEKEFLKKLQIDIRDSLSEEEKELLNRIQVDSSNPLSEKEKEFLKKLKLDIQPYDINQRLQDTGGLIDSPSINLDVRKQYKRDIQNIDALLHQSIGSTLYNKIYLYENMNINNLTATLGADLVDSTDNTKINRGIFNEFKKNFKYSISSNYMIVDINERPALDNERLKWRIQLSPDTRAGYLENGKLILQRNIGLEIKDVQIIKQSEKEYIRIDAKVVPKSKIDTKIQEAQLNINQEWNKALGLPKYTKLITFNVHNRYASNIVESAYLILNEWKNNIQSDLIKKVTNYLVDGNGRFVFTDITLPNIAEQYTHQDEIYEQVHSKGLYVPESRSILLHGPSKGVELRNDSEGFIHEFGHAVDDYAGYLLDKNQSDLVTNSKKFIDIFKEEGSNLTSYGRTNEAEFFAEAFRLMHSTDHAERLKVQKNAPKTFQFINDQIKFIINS
MazEF act: activators of E. coli MazEF toxin-antitoxin RNase, primary screen, biochemical, fluorescence, uHTS; Endoribonuclease toxin MazF (Escherichia coli (strain K12)), P0AE70; FAM/BHQ RNA-DNA oligo cleavage fluorescence, 5 h; activation, % at 20 µM; 0.32% of 350,000 active; in the data active means activation above about 50%
BoNT F protease: BoNT/F light chain protease inhibitors, primary screen, biochemical, flow cytometry, MLPCN library; Botulinum neurotoxin type F light chain protease (Clostridium botulinum); Multiplex microsphere protease cleavage assay; inhibition, % at 10 µM; 0.22% of 360,000 active; AID 588497, 2011; in the data active means inhibition above about 35%, passing the limit was not always enough; inconclusive means no clear call, values can overlap the other calls; further: plate controls were buffer without enzyme for full effect and enzyme alone for no effect
PfHsp40 rescue: rescue of yeast from PfHsp40 toxicity, primary screen, S. cerevisiae, ATP luminescence; AID 504582, 2011; growth rescue, % at 12.5 µM; S. cerevisiae expressing PfHsp40, growth rescue; 0.68% of 340,000 active; in the data active means growth rescue above about 28%, passing the limit was not always enough; inconclusive means no clear call, values can overlap the other calls;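 further: yeast W303a lacking pdr1 and pdr3 grown in galactose medium; growth measured after three days at 30 °C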
Autofluor counter: counter-screen for toxin protease inhibitors: compound fluorescence; AID 624483; fluorescence intensity (test concentration not listed); 3.1% of 360,000 active; compound autofluorescence counterscreen, microsphere flow cytometry; active compounds read high; in the data active means fluorescence intensity above about 16000; inconclusive means no clear call, values can overlap the other calls
The depositor's hits bear a star; ? = inconclusive; / = no result shown; ! = not confirmed by another sample. Unless noted, no stated cut-off is given here; in the data, active means inhibition above about 30%; inconclusive means no clear call, values can overlap the other calls; inactive means below that.

SMILES | BoNT A protease | Anthrax LF inh2 | MazEF act | BoNT F protease | PfHsp40 rescue | Autofluor counter
Cc1cc(=O)n2c(n1)NC(Nc1cccc(C)c1C)=NC2c1ccccc1 (stereo unspecified) | -0.4 | -0.6 | 5.7 | -4.7 | -0.6 | 6082
O=C(NC1CCCCC1)C1CN(S(=O)(=O)c2ccccc2)CCN1S(=O)(=O)c1ccccc1 (stereo unspecified) | -2.4 | -2.2 | -6.3 | -5.0 | -0.9 | 24405*
Cc1cc(C)c2c(N=NN3CCCCC3)[nH]nc2n1 | -1.9 | -1.5 | 9.2 | -10.7 | 85.7* | 1935
O=C(c1ccccc1)n1ccn(-c2ccccc2)c1=S | ? | 0.8 | -1.9 | 1.3 | -0.2 | 19357*
O=C(CCCc1ccccc1)Nc1nccs1 | -4.4 | -13.0 | -5.9 | ? | 0.0 | 5104
O=S(=O)(Nc1ccccc1)c1ccc(Oc2ncc(C(F)(F)F)cc2Cl)cc1 | 0.5 | -7.5 | 3.0 | -6.4 | 282.2* | 8126
COc1ccccc1CN1CCCCC1c1cccnc1 (stereo unspecified) | 2.3 | -0.4 | 9.3 | 0.4 | 0.4 | 22672*
C=CCSc1nc(N)c(C#N)c(-c2ccccc2)c1C#N | 4.3 | -1.9 | -13.3 | 5.2 | -0.2 | 21076*
CCN(CC(=O)Nc1c(F)cccc1F)C(=O)c1ccc(S(=O)(=O)NCc2ccco2)cc1 | 0.8 | -4.4 | -1.9 | 6.9 | 1.0 | 5972
CC(=O)Nc1ccc(Nc2nc(Cl)nc(Nc3ccc(NC(C)=O)cc3)n2)cc1 | 0.1 | 1.3 | -5.5 | -3.0 | 0.8 | 3294
Cc1ccc(C(C)NC(=O)/C(C#N)=C\c2c(C)[nH]c3ccccc23)cc1 (stereo unspecified) | 0.3 | -4.2 | 11.2 | 5.2 | 0.6 | 11242
CCc1nnc(NC(=O)CCN2C(=O)c3ccccc3C2=O)s1 | 0.2 | -2.3 | 0.1 | -1.6 | 1.2 | 22862*
COc1ccc(-n2c(=O)cc(N3CCN(c4ccccc4OC)CC3)[nH]c2=O)cc1 | 0.4 | -2.2 | 4.7 | 1.5 | -0.7 | 9718
CCOc1c(Cl)cc(C(=O)NCCN2CCCCC2)cc1Cl | 4.3 | 1.6 | 5.9 | 4.5 | -3.3 | 22799*
O=C1C2(CCC13COC(c1ccc(O)cc1)OC3)COC(c1ccc(O)cc1)OC2 (stereo unspecified) | 0.6 | -4.6 | 2.0 | -1.2 | -0.5 | 22568*
O=C1NC(=O)C(c2cccs2)(c2cccs2)N1 | -0.5 | -1.3 | 2.8 | -2.4 | -0.6 | 5191
COCCn1c(SCC(=O)Nc2sc(C)c(C)c2C#N)nnc1-c1ccc(OC)cc1 | -0.9 | -1.8 | -11.0 | 0.7 | 0.5 | 22774*
O=C1C2CC=C(Cl)CC2C(=O)N1c1ncn[nH]1 (stereo unspecified) | -0.6 | -2.4 | -0.3 | -16.5 | -1.5 | 2637
CCN(C[C@H]1N[C@@](Cc2ccccc2)(C(=O)OC)[C@H]2C(=O)N(Cc3ccccc3)C(=O)[C@@H]12)S(=O)(=O)c1ccc(C(C)(C)C)cc1 | 0.2 | -0.8 | -6.3 | -4.1 | -0.2 | 4042
Cc1[nH]c(=O)[nH]c1C(=O)CCCCC(=O)OCC(=O)Nc1ccccn1 | 9.2 | -1.0 | 15.3 | 69.9* | ? | 4438
O=C(CSc1ncn[nH]1)N1c2ccccc2Sc2ccccc21 | -1.2 | 0.2 | 2.9 | -4.4 | 1.6 | 6254
c1ccc2[nH]c(-c3ccnc4ccccc34)nc2c1 | 0.0 | -0.4 | -0.9 | -5.0 | -1.1 | 17421*!
CCCCCC(=O)Nc1cc(N(C)C)nc2ccccc12 | 5.8 | -13.9 | 2.6 | 9.1 | -0.8 | 17328*
CCc1ccc(CNn2cnnc2SCC(=O)NC(C)(C)C)cc1 | -0.9 | -1.3 | 2.6 | -1.2 | -0.3 | 16664*
COc1ccc([N+](=O)[O-])cc1NC(=O)c1ccc(C)o1 | 0.0 | 1.1 | 1.3 | 0.8 | 1.1 | 2526
SMILES | BoNT A protease | Anthrax LF inh2 | MazEF act | BoNT F protease | PfHsp40 rescue | Autofluor counter
CCSc1ccccc1C(=O)NCc1ccco1 | -1.5 | -3.0 | 8.2 | -2.9 | -1.4 | 24013*
COC(=O)c1ccccc1CON1C(=O)C(C)(C)N(OCc2ccccc2C(=O)OC)C(=O)C1(C)C | 1.6 | -0.8 | 0.3 | 2.4 | -1.0 | 16139*
O=C(O)CCCC(=O)OCc1c(-c2ccccc2)ncc2ccccc12 | -0.3 | -9.1 | -2.1 | -3.4 | 0.2 | 3937
COC(=O)c1ccccc1NC(=O)NCC1CCCO1 (stereo unspecified) | 0.5 | -2.1 | 4.0 | -0.8 | 0.0 | 22874*
CCc1nnc(NC(=O)CSc2nc3cc4c(cc3cc2CC)OCCO4)s1 | -0.5 | -3.3 | 81.7* | 5.7 | 0.9 | 4459
Cc1cc(=O)n2c(nc3ccccc32)[nH]1 | -1.5 | -1.1 | -2.6 | -1.5 | -0.2 | 24029*
CC(=O)OC1CCC2C3CCc4cc(OP(=O)(N5CC5)N5CC5)ccc4C3CCC12C (stereo unspecified) | 0.6 | 4.2 | -7.8 | 3.8 | / | 3686
Cc1ccc(S(=O)(=O)N2CCOC23CCN(C(=O)c2cc(Cl)ccc2Cl)CC3)cc1 | 0.6 | -1.6 | -16.0 | 1.3 | 90.6* | 5437
O=C(CN1CCCCC1)Nc1cccc(Oc2ccccc2)c1 | -2.2 | 0.6 | 1.7 | -5.7 | -0.3 | 23011*
Cc1cc(NC(=O)Nc2cccc(Cl)c2)n(-c2ccccn2)n1 | -0.3 | -5.7 | 9.5 | 1.1 | 100.7* | 3996
CCOc1ccc(Nc2nc3c(c(=O)[nH]2)CCCC3)cc1 | 0.0 | -2.8 | 9.5 | 2.8 | 0.5 | 3197
COCC(C)NC(=O)C(C)N1c2cccc3cccc(c23)S1(=O)=O (stereo unspecified) | 1.5 | -12.5 | 3.6 | 4.3 | -0.2 | 3573
O=C(Cn1cccc1)Nc1ccc(OC(F)(F)F)cc1 | 3.7 | 0.8 | 7.5 | 4.3 | 1.0 | 21063*
Cc1ccc(CNC(=O)CCNS(=O)(=O)c2ccc(C)cc2)cc1 | 0.1 | -3.2 | 1.3 | ? | 0.6 | 4205
Nc1nc(-c2ccccc2)c(-c2ccc([N+](=O)[O-])cc2)s1 | 1.2 | 6.4 | 2.1 | -5.9 | 232.6* | 5827
CCCCCOc1ccc(OC(=O)c2ccncc2)cc1 | -0.2 | 1.8 | 1.1 | 0.9 | 73.5* | 9497
CC[C@@]1(C(=O)OC)N[C@H](CN(C)S(=O)(=O)c2ccc(C(C)(C)C)cc2)[C@@H]2C(=O)N(C)C(=O)[C@@H]21 | -0.9 | -1.8 | 2.9 | -1.0 | 3.2 | 3569
O=C(O)CCc1nn2c3ccccc3n(CCN3CCCCC3)c2nc1=O | -3.5 | -0.4 | 9.3 | -6.1 | -0.7 | 17537*
COc1cccc(CN(CCC(=O)O)Cc2cccc(OC)c2)c1 | 0.1 | -0.1 | -5.5 | -4.6 | / | 2896
Cc1sc2ncn(CC(=O)NCCCC(=O)N3CCCCC3)c(=O)c2c1C | 0.0 | 1.6 | 4.9 | 1.2 | 1.5 | 6046
CC(=O)NCCn1c(SCC(=O)c2ccc(Cl)cc2)nc2ccccc2c1=O | ? | 0.5 | -32.4 | -6.2 | 0.4 | 21199*
